Drawing on PubChem BioAssay, this text covers outcome and z-score for 26 compounds.

Where “and” joins values, the source holds several entries; their conditions need not be identical. Identical values can stand only once. Calls of active or inactive are those of the source.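 How the source made its calls, unless noted: active means mean z-score across replicates of 1.96 or higher in either the MELAS or the Rieske mutant cell line; inactive means the rest.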

The nature of the first assay: phospholipid biosynthesis inhibitors in animal cells, primary screen, cell-based, LOPAC library, screen 4 (AID 1347384; call rule not given here). The settings on record: phospholipid biosynthesis inhibition screen, at 10 µM.
On to `N=c1nc(N2CCCCC2)cc(N)n1O`, for which the compound was called inactive.

`CC(C)NCC(O)COc1cccc2[nH]ccc12` (stereo unspecified): the call was inactive.

For `CCn1cc(C(=O)O)c(=O)c2ccc(C)nc21`, the result was inactive.

As for `CN(C)C(=O)C(CCN1CCC(O)(c2ccc(Cl)cc2)CC1)(c1ccccc1)c1ccccc1`, the outcome was inactive.

`CCCC(CCC)C(=O)O`: the outcome was inactive.

On to `COc1cc(Cc2cnc(N)nc2N)cc(OC)c1OC`, for which the compound was called inactive.

For the compound `COC(=O)C1=C(C)NC(C)=C(C(=O)OCCN(C)Cc2ccccc2)C1c1cccc([N+](=O)[O-])c1` (stereo unspecified), the compound was classed as inactive.

Take `O=C(CCCN1CCC(O)(c2ccc(Cl)cc2)CC1)c1ccc(F)cc1`: the compound was called inactive.

For `CC(C)(C)NCC(O)c1ccc(O)c(CO)c1` (stereo unspecified), the call was inactive.

Consider `COc1ccc2cc([C@H](C)C(=O)O)ccc2c1`, for which the result was inactive.

As to `CN/C(=C\[N+](=O)[O-])NCCSCc1ccc(CN(C)C)o1`, the compound was classed as inactive.

Turning to `CNCCCN1c2ccccc2CCc2ccccc21`, the compound was called inactive.

Consider `CN1C(=O)CC[C@H]1c1cccnc1`, for which the outcome was inactive.

Turning to `O=C(O)CCc1nc(-c2ccccc2)c(-c2ccccc2)o1`, the call was inactive.

With `CC(C)OC(=O)C(C)(C)Oc1ccc(C(=O)c2ccc(Cl)cc2)cc1`, the call was inactive.

As to `CC(C(=O)O)c1cccc(C(=O)c2ccccc2)c1` (stereo unspecified), the outcome was inactive.

`CN1CCN(C2=Nc3cc(Cl)ccc3Nc3ccccc32)CC1`: the call was inactive.

`Oc1ccc(O)cc1`: the compound was classed as inactive.

With `COC(=O)C1=C(C)NC(C)=C(C(=O)OC)C1c1ccccc1[N+](=O)[O-]`, the call was inactive.

The next assay in a line: survival rescue of mitochondrial mutant cells in low glucose, primary screen, MELAS cybrids, Rieske KO mouse fibroblasts, CellTiter-Glo (AID 1508586).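 Further: z relative to plate mean and SD of compound and empty wells.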 The settings on record: MELAS cybrid survival, CellTiter-Glo 48 h, stronger effect = higher value. (In general: In ATP-based viability assays light output follows the ATP content of the culture.)
In the case of `N=c1nc(N2CCCCC2)cc(N)n1O`, the z-score is -0.417 (inactive) and -0.443 (inactive).

On to `Cc1ccc(-n2nc(C(C)(C)C)cc2NC(=O)Nc2ccc(OCCN3CCOCC3)c3ccccc23)cc1`, for which the z-score is -0.536 (inactive).

On to `CC(C)NCC(O)COc1cccc2[nH]ccc12` (stereo unspecified), for which the z-score was -0.583 (inactive) and -0.452 (inactive).

With `CN(C)C(=O)C(CCN1CCC(O)(c2ccc(Cl)cc2)CC1)(c1ccccc1)c1ccccc1`, the z-score was -0.364 (inactive) and -0.238 (inactive) and 0.591 (inactive).

As for `Cc1cc(NS(=O)(=O)c2ccc(N)cc2)no1`, the z-score was -0.296 (inactive) and -0.181 (inactive).

Take `O=C1CN(/N=C/c2ccc([N+](=O)[O-])o2)C(=O)N1`: the z-score was -2.68 (inactive).

On to `COc1cc(Cc2cnc(N)nc2N)cc(OC)c1OC`, for which the z-score was -0.0749 (inactive) and 0.787 (inactive) and 0.308 (inactive).

In the case of `COC(=O)C1=C(C)NC(C)=C(C(=O)OCCN(C)Cc2ccccc2)C1c1cccc([N+](=O)[O-])c1` (stereo unspecified), the z-score is -0.48 (inactive) and -0.0308 (inactive) and 0.219 (inactive).

Turning to `O=C(CCCN1CCC(O)(c2ccc(Cl)cc2)CC1)c1ccc(F)cc1`, the z-score was -0.322 (inactive) and 0.952 (inactive) and 0.0534 (inactive).

Turning to `COc1ccc2c(c1)C(=O)N(CCc1ccc(S(=O)(=O)NC(=O)NC3CCCCC3)cc1)C(=O)C2(C)C`, the z-score is -0.157 (inactive) and 0.277 (inactive).

Regarding `CC(C)(C)NCC(O)c1ccc(O)c(CO)c1` (stereo unspecified), the z-score is 0.679 (inactive) and -0.995 (inactive).

Consider `COc1ccc2cc([C@H](C)C(=O)O)ccc2c1`, for which the z-score is 0.168 (inactive).

With `COc1c2occc2cc2ccc(=O)oc12`, the z-score is -0.203 (inactive).

Regarding `NC(=O)c1cccnc1`, the z-score is -0.258 (inactive) and -0.151 (inactive) and -0.172 (inactive).

In the case of `CNCCCN1c2ccccc2CCc2ccccc21`, the z-score was 0.0784 (inactive).

In the case of `CCCC(=O)Nc1ccc(OCC(O)CNC(C)C)c(C(C)=O)c1` (stereo unspecified), the z-score is -0.162 (inactive) and 0.587 (inactive).

For `O=C(O)CCc1nc(-c2ccccc2)c(-c2ccccc2)o1`, the z-score is -0.226 (inactive) and -0.656 (inactive).

Turning to `CC(C)OC(=O)C(C)(C)Oc1ccc(C(=O)c2ccc(Cl)cc2)cc1`, the z-score was 0.204 (inactive) and 1.22 (inactive) and 0.396 (inactive).

Consider `CC(C(=O)O)c1cccc(C(=O)c2ccccc2)c1` (stereo unspecified), for which the z-score was -0.241 (inactive) and 0.309 (inactive) and -0.387 (inactive).

For `CN1CCN(C2=Nc3cc(Cl)ccc3Nc3ccccc32)CC1`, the z-score is -1.17 (inactive) and -0.401 (inactive) and 0.405 (inactive).

For `COC(=O)C1=C(C)NC(C)=C(C(=O)OC)C1c1ccccc1[N+](=O)[O-]`, the z-score is -0.44 (inactive) and 1.42 (inactive) and -0.699 (inactive).

The assay is the same for the next values; noted with them: Rieske KO mouse fibroblast survival, CellTiter-Glo 72 h.
As for `N=c1nc(N2CCCCC2)cc(N)n1O`, the z-score was 0.0783 and -0.248.

Consider `Cc1ccc(-n2nc(C(C)(C)C)cc2NC(=O)Nc2ccc(OCCN3CCOCC3)c3ccccc23)cc1`, for which the z-score was -0.851.

With `CC(C)NCC(O)COc1cccc2[nH]ccc12` (stereo unspecified), the z-score is -0.0517 and -0.221.

Consider `CN(C)C(=O)C(CCN1CCC(O)(c2ccc(Cl)cc2)CC1)(c1ccccc1)c1ccccc1`, for which the z-score was -1.34 and 0.463 and -0.456.

Regarding `Cc1cc(NS(=O)(=O)c2ccc(N)cc2)no1`, the z-score was -0.35 and -0.048.

The compound `O=C1CN(/N=C/c2ccc([N+](=O)[O-])o2)C(=O)N1` came in with a z-score of -2.1.

In the case of `COc1cc(Cc2cnc(N)nc2N)cc(OC)c1OC`, the z-score was -0.219 and -0.384 and -0.669.

`COC(=O)C1=C(C)NC(C)=C(C(=O)OCCN(C)Cc2ccccc2)C1c1cccc([N+](=O)[O-])c1` (stereo unspecified): the z-score is -0.154 and -0.712 and 0.12.

Consider `O=C(CCCN1CCC(O)(c2ccc(Cl)cc2)CC1)c1ccc(F)cc1`, for which the z-score was -0.84 and 0.343 and 0.587.

Regarding `COc1ccc2c(c1)C(=O)N(CCc1ccc(S(=O)(=O)NC(=O)NC3CCCCC3)cc1)C(=O)C2(C)C`, the z-score is -0.221 and -0.0621.

In the case of `CC(C)(C)NCC(O)c1ccc(O)c(CO)c1` (stereo unspecified), the z-score is 0.164 and -0.427.

As for `COc1ccc2cc([C@H](C)C(=O)O)ccc2c1`, the z-score was -0.681.

As for `COc1c2occc2cc2ccc(=O)oc12`, the z-score is -0.0388.

As to `NC(=O)c1cccnc1`, the z-score is 0.704 and -0.543 and -0.673.

Turning to `CNCCCN1c2ccccc2CCc2ccccc21`, the z-score is 0.183.

With `CCCC(=O)Nc1ccc(OCC(O)CNC(C)C)c(C(C)=O)c1` (stereo unspecified), the z-score was -0.138 and 0.913.

Regarding `O=C(O)CCc1nc(-c2ccccc2)c(-c2ccccc2)o1`, the z-score was -0.145 and -0.466.

In the case of `CC(C)OC(=O)C(C)(C)Oc1ccc(C(=O)c2ccc(Cl)cc2)cc1`, the z-score was 0.718 and 0.00922 and -0.202.

As to `CC(C(=O)O)c1cccc(C(=O)c2ccccc2)c1` (stereo unspecified), the z-score is 0.963 and -0.169 and -0.868.

In the case of `CN1CCN(C2=Nc3cc(Cl)ccc3Nc3ccccc32)CC1`, the z-score is 0.276 and 0.587.

For the compound `COC(=O)C1=C(C)NC(C)=C(C(=O)OC)C1c1ccccc1[N+](=O)[O-]`, the z-score was 0.0615 and 0.566 and -0.497.
